High-throughput results from PubChem.
RXFP1 antagonist: antagonists of human relaxin receptor RXFP1; Q9HBX9; HEK293-RXFP1, relaxin-stimulated cAMP HTRF, 30 min; active compounds read low; activity change, negative = inhibition, % at 57.5 µM; 350,000 tested, 0.59% active; AID 1259400;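 active = activity change of -60% or lower, but not beyond a set lower limit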; also: % is scaled to controls: 0 for no effect and ±100 for the full control effect
RXFP1 agonist: agonists of human relaxin receptor RXFP1; Potency, µM (highest dose often 57.5 µM), for the others: top-dose activation, hits mostly activators; HEK293T-RXFP1 cAMP TR-FRET, 30 min; response scale: percent of porcine relaxin response, buffer zero; Q9HBX9; 370,000 tested, 0.3% active; active = well fitted activation curve with a large enough effect; also: potency is read from the fitted curve at half-maximal effect; % is scaled to controls: 0 for no effect and ±100 for the full control effect; nearly all actives have a fitted effect of over 60% in size
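HEK293 cells stably expressing RXFP1, treated 30 min at 37C with compounds plus PDE4 inhibitor Ro 20174; cAMP measured by HTRF TR-FRET. Normalized to buffer and 29 nM porcine relaxin; EC50 by Hill fit.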
Coupling enz: coupling enzyme interference in Giardia aldolase counter-screen. AID 2472. 290,000 tested, 0.67% active. coupling enzyme system counterscreen, AmpLite Red fluorescence. activity change, negative = inhibition, % at 58.2 µM, hits read low; in the data active = activity change below about -30%; also: % is scaled to controls: 0 for no effect and ±100 for the full control effect
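Counterscreen of the coupled detection system alone, without aldolase: glyceraldehyde-3-phosphate coupling enzymes plus AmpLite Red readout. Compounds at 57.5 uM final, 10 min RT preincubation, 20 min RT reaction, fluorescence 525/598 nm.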
gsp ag: activates gsp, the McCune-Albright syndrome mutation. gsp mutant cells, cAMP HTRF, 30 min. AID 624287. Potency, µM (top dose mostly 76.9 µM), for inactives: at the top dose activation (cAMP increase), most hits filed as activators. 340,000 tested, 0.13% active; active = well fitted activation curve with a large enough effect; cell line not stated here;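 also: phosphodiesterase inhibitor Ro 20-1724 added with compounds to block cAMP breakdown; potency is read from the fitted curve at half-maximal effect; nearly all actives have a fitted effect of over 60% in size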
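Cells stably selected in G418 were plated at 2000/well, grown 16-24 hr, then given compounds in DMSO with the PDE inhibitor […] (300 uM solution added) for 30 min at 37C; cAMP was read by HTRF.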
Giardia kill: Giardia lamblia killing; Giardia lamblia trophozoite viability; activity change, % at 7.66 µM, hits read low; 340,000 tested, 0.15% active; AID 540267; in the data active = activity change below about -80%;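 also: parasites exposed to compound for two days anaerobically before the ATP read; % is scaled to controls: 0 for no effect and ±100 for the full control effect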
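Each well holds 100 Giardia trophozoites and compound. After two days (48 hrs) at 37 deg C in anaerobic conditions, ATP is quantified by luminescence.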
gsp antag: gsp mutant antagonism; Potency, µM (titrated, usually from 76.9 µM), for the others: top-dose activity change, negative = inhibition, most hits filed as inhibitors; AID 624288; 340,000 tested, 0.4% active; gsp-mutant cells, cAMP HTRF, 30 min; calls by dose curve; cell line not stated here;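 also: intracellular cAMP measured with PDE inhibitor Ro 20-1724 present during compound exposure; potency is read from the fitted curve at half-maximal effect; % is scaled to controls: 0 for no effect and ±100 for the full control effect; nearly all actives have a fitted effect of over 65% in size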
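Measurement of cellular cAMP by homogeneous time-resolved fluorescence following a 30 min compound exposure at 37C. The PDE inhibitor […] was present throughout; the assay buffer was DPBS with 0.05% BSA and 0.005% Tween 20.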
Casp1 catalase: inhibits human caspase-1 in catalase buffer, redox counter-screen | shares compounds with Coupling enz | caspase-1 Ac-WEHD-AFC fluorescence rate, catalase buffer | Potency, µM (top dose mostly 57.5 µM), without a hit: top-dose activity change, negative = inhibition, actives largely listed as inhibitors | 30 tested, under 10 active
CASP1 inh CRC: blocks human caspase-1 activity in concentration-response. 60 tested, 20% active. purified caspase-1, fluorogenic substrate cleavage. shares compounds with Coupling enz. AID 896. Potency, µM (doses to about 57.5 µM), for the others: at the highest dose activity change, negative = inhibition, usual class: inhibitors
CASP7 inh CRC: blocks human caspase-7 activity in concentration-response. shares compounds with Coupling enz. recombinant caspase-7, fluorogenic substrate cleavage. Potency, µM (doses to about 57.5 µM), inactives show at the highest dose activity change, negative = inhibition, hits mostly inhibitors. 60 tested, under 10 active. AID 897; active = well fitted inhibition curve with a large enough effect in the main read-out, with a control signal flat, not every such curve was filed as active
CASP7 redox cys: caspase-7 inhibition with cysteine present. shares compounds with Coupling enz. caspase-7 enzyme with cysteine, fluorogenic substrate, redox counterscreen. Potency, µM (series often up to 57.5 µM), inactives show top-dose activity change, negative = inhibition, actives largely listed as inhibitors. 60 tested, under 10 active
CASP7 redox cat: counter-screen for redox active caspase-7 inhibitors: catalase buffer; shares compounds with Coupling enz; Caspase-7 Ac-DEVD-AFC fluorescence rate, catalase buffer; Potency, µM (highest dose often 57.5 µM), for the others: top-dose activity, negative = inhibition, usual class: inhibitors; 30 tested, under 10 active; AID 909
Casp1 cysteine: inhibits caspase-1 in cysteine buffer, redox counter-screen | Potency, µM (doses to about 57.5 µM), without a hit: at the top dose activity change, negative = inhibition, actives largely listed as inhibitors | 60 tested, under 10 active | recombinant caspase-1, fluorogenic substrate, cysteine buffer | shares compounds with Coupling enz | AID 929
Starred values were filed as active, the others as inactive; ? = inconclusive; . = not tested or not shown; [ ] = dose if it differs, or a comment. Sampled rows, rich in hits. Any-hit rate of the full collection: about 1.6%. Unless noted, calls follow the shape of the dose curve; as a rule, active = well fitted inhibition curve with a large enough effect in the main read-out, with a control signal flat; inconclusive = small, poorly fitted or top-dose-only effect, or a change in a side signal; inactive = no such curve, though single readings can be large or run the other way.

SMILES	RXFP1 antagonist	RXFP1 agonist	Coupling enz	gsp ag	Giardia kill	gsp antag	Casp1 catalase	CASP1 inh CRC	CASP7 inh CRC	CASP7 redox cys	CASP7 redox cat	Casp1 cysteine
C=CC1=C2C=C(C3CC3)N(CCN3CCOCC3)C=C2C(=O)C(C)(OC(=O)c2ccco2)C1=O (stereo not given)	.	.	-22.2	.	.	.	.	.	.	.	.	.
CCNC(=S)N1CCN(c2nc(-c3cccc(OC)c3)cs2)CC1	-0.8	-0.5%	1.0	19.6%	-12.0	31.6µM*	.	.	.	.	.	.
Cc1cccc(CCN=c2c([N+](=O)[O-])nn(-c3ccccc3)n2O)c1	3.0	0.7%	-2.8	?	-90.8*	-1.0%	.	.	.	.	.	.
O=C1C2C3CCCC3=C3CCCC3C2C(=O)N1c1ccccc1Cl (stereo not given)	.	.	.	.	16.6	.	.	.	.	.	.	.
O=C(CCOc1ccccc1)N(Cc1cccnc1)c1nc2c(F)cc(F)cc2s1	-8.4	1.9%	.	.	.	.	.	.	.	.	.	.
COc1cc([C@@H]2CC(=O)c3c(O)cc(O)cc3O2)ccc1O	.	.	5.3	.	.	.	.	.	.	.	.	.
CCOC(=O)N=Nc1c(O)n(CC(=O)OC)c2ccccc12	10.9	-1.4%	-2.2	-4.7%[15.4 µM]	-6.3	-9.5%	.	.	.	.	.	.
CCOc1cccc(C2C=C(c3ccc4c(c3)OCO4)NC(c3ccc(Br)cc3)N2)c1O (stereo not given)	.	.	.	.	-14.2	.	.	.	.	.	.	.
